Assay results taken from PubChem BioAssay AID624297 (National Center for Advancing Translational Sciences (NCATS), 2012).
Out of some 340,000 compounds screened, about 6,200 (1.8%) were called active. Not shown: some 10% with an inconclusive outcome. Only a selection was taken, and actives are over-represented in it overall. A number with no mark means an inactive call. Calls come from the whole dose curve; as a rule, active = well fitted activation curve with a large enough effect; inconclusive = small, poorly fitted or top-dose-only effect; inactive = no such curve, though single readings can be large or run the other way.

Test: A quantitative high throughput screen for small molecules that induce DNA re-replication in SW480 colon adenocarcinoma cells. For re-replication activation: % of control where 0% means no effect. Note: nearly all actives have a fitted effect of over 55% in size.
Conditions: Hoechst DNA content imaging, 48 h; series mostly up to 46.1 µM; re-replication activation: at the top concentration
Text: H Molecular Libraries Probe Production Network [MLPCN] NIH Chemical Genomics Center [NCGC] MLPCN Grant: Fast Track K99 CA136555 Assay Provider: Melvin DePamphilis, NICHD, NIH Assay Overview Eukaryotic cells normally restrict genome duplication to once per cell division. When this process is aberrant, DNA re-replication occurs when cells reinitiate DNA replication before the first round of replication is complete. DNA re-replication induces the DNA damage response, arrests cell proliferation, and triggers apoptosis. The cell cycle components cyclin A, Cdt-1, Cdc6 and geminin are critical regulators of this process and their misregulation results in DNA re-replication in normal and cancer cells. To identify compounds that induce re-replication in normal cells, an image-based assay was used to measure DNA content of nuclei, as detected by the fluorescent DNA binding dye, Hoechst. Cell nuclei were imaged by a fluorescence scanning plate imager and compounds that induce DNA re-replication were identified by the increase of nuclei with elevated fluorescence intensity
For screening, 250 cells in 5 uL/well were dispensed into black clear 1536-well plates (Aurora) using a solenoid-based dispenser. Following transfer of 23 nL compound or DMSO vehicle by a pin tool, the plates were incubated 48 hr at 37 C and 5% CO2. After addition of 1 uL/well Hoescht stain, the plates were incubated 40 min at 37 C, 5% CO2 and total intensity of fluorescent objects (nuclei) were enumerated by an Acumen Explorer Ex3 (TTP LabTech) fluorescence scanning plate imager (405 nm excitation, 500-530 nm emission). Keywords: NIH Roadmap, MLPCN, MLI, MLSMR, qHTS, NCGC, DNA replication, cancer
Potency is the fitted concentration of half-maximal effect.

Row | SMILES | re-replication activation | Potency
1 | O=C(Nc1c[nH]c(=O)[nH]c1=O)OCc1ccccc1 | -3.99% | 
2 | CNc1nc(=O)n(C2CCCO2)cc1C (stereo not given) | 6.26% | 
3 | CC1=CC(=NNS(=O)(=O)c2ccc([N+](=O)[O-])cc2)CC(C)(C)C1 | 26% | 
4 | COC(=O)CSC1=C(C#N)C(c2ccccc2OC)C(C(=O)OC)C(=O)N1 (stereo not given) | 0.322% [at 9.22 µM] | 
5 | CCCCNS(=O)(=O)CCNCc1ccccc1OC | -1.68% | 
6 | CCOc1ccc2nc(NC(=O)c3cc([N+](=O)[O-])ccc3N3CCOCC3)sc2c1 | 0.212% | 
7 | CCOC(=O)c1ccccc1NC(=O)CSc1nc2c(sc(=S)n2CC)c(=O)[nH]1 | -5.64% | 
8 | Cc1ccc(NC(=O)c2csc3c2CCCC3)cc1 | -1.8% | 
9 | N#Cc1c(C(F)(F)F)cc(-c2ccc(Cl)cc2)nc1SCC(=O)O | -7.01% | 
10 | NNC(=O)c1ccc(Cl)cc1Cl | 0.838% | 
11 | CCCCNCCS(=O)(=O)NCc1ccccc1 | 2.26% | 
12 | Cc1ccccc1C1CC(c2cccs2)=NN1S(C)(=O)=O (stereo not given) | -1.96% | 
13 | COc1cc(/C=N/NC(=O)c2cc(-c3ccccc3C)nc3ccccc23)cc(OC)c1O | -14.1% | 
14 | O=C(O)CC1=C(Nc2ccccc2)C(=O)N(c2ccccc2)C1c1ccc(Cl)cc1 (stereo not given) | 3.57% | 
15 | COc1ccc(/C=C/C(=O)Nc2ccc(C34CC5CC(CC(O)(C5)C3)C4)cc2)cc1OC |  | 18.4 µM (active)
16 | Cc1cccc(C)c1NC(=O)CN(C)C(=O)CCC(=O)c1ccccc1 | -6.19% | 
17 | COc1ccccc1-n1c(CNC(=O)c2ccccc2)nnc1SCC(=O)Nc1nnc(C)s1 | -1.1% | 
18 | CC(=O)Nc1ccc(NC(=O)C(C)OC(=O)c2ccccc2C(=O)c2ccc(Cl)c([N+](=O)[O-])c2)cc1 (stereo not given) |  | 16.4 µM (active)
19 | CCC(CO)Oc1cc(NC(=O)c2cccc(F)c2)c2ncn(C(C)C)c2c1 (stereo not given) | -12.5% | 
20 | Cc1cc(=O)oc2cc(OCC3CC(c4ccccc4Cl)=NO3)ccc12 (stereo not given) |  | 3.66 µM (active)
21 | CC[C@]12c3[nH]c4cc(CCC(=O)N(C)C)ccc4c3CCN1C(=O)[C@@H](CC(=O)NCCCn1ccnc1)C[C@@H]2C(=O)N1CCN(C(=O)C2CC2)CC1 | 0.558% | 
22 | COc1ccc(N2C(=O)/C(=C\c3ccco3)N=C2SCC(N)=O)cc1Cl |  | 18.4 µM (active)
23 | NS(=O)(=O)c1cccc(NC(=O)COC(=O)c2cc([N+](=O)[O-])ccc2N2CCCC2)c1 | -5.61% | 
24 | CCOc1ccc(-n2c(O)c(/C=N/c3ccnn3Cc3ccncc3)c3ccccc3c2=O)cc1 |  | 20.6 µM (active)
25 | CCN(CC)c1ccc(NC(=O)c2ccc(Cl)nc2)cc1 |  | 16.4 µM (active)

Row | SMILES | re-replication activation | Potency
26 | COc1cccc(CNc2nc(C(F)(F)F)nc3ccccc23)c1 | 33.5% | 
27 | CC1(C)C(=O)CCC2(C)C1=CCC1C2C(=O)CC2(C)C1CCC2(O)C(=O)CO (stereo not given) | -5.75% | 
28 | CCC(C)c1ccc(NC(=O)COC(=O)C2CCCC2)cc1 (stereo not given) | -0.977% | 
29 | O=C(NN=Cc1ccc([N+](=O)[O-])cc1)C1CC1 | 3.41% | 
30 | Oc1ccc(Cl)c2c1CCC2 | 0.638% | 
31 | Cc1ccc(Cn2c(C)c3cnn(CC(=O)NCCN4CCOCC4)c(=O)c3c2C)cc1 | -3.76% | 
32 | CCOc1ccccc1CNS(=O)(=O)c1cc(-c2cc(C)no2)ccc1C | -18.6% | 
33 | CCC(CO)Oc1cc(NC(=O)c2cccc3ccccc23)c2ncn(C(C)C)c2c1 (stereo not given) | -5.66% [at 9.22 µM] | 
34 | O=C(c1ccc2c(c1)C(=O)N(Cc1ccncc1)C2=O)N1CCN(S(=O)(=O)c2ccc(OC(F)(F)F)cc2)CC1 | -0.488% | 
35 | COc1ccc(C(=O)CC(=O)C(=O)Nc2cc([N+](=O)[O-])ccc2OC)cc1 | -3.76% | 
36 | CC(CN1CCOCC1)c1ccccc1 (stereo not given) | -17.3% | 
37 | Cc1cccn2c(=O)c3cc(C(=O)N4COCC4(C)C)n(C)c3nc12 | -3.11% | 
38 | COc1cc(OC)cc(-c2c(C#Cc3ccsc3)c3cc(-c4ccc(OC)cc4F)ccc3n2C)c1 | 23.7% | 
39 | Cc1cccn2c(=O)c3cc(C(=O)NCCN4CCOCC4)c(=N)n(Cc4cccnc4)c3nc12 |  | 4.11 µM (active)
40 | O=C(CSc1cccc[n+]1[O-])c1ccc(Cl)cc1 | 9.54% | 
41 | Cc1noc(C)c1NC(=O)Nc1cccc2c1O[C@H](CN(C)C(=O)Nc1ccccc1)[C@@H](C)CN([C@H](C)CO)C2=O | -3.39% | 
42 | C=CCCC(=O)N1C[C@H]2CON(C)[C@H]2C[C@H]1c1cccc(Nc2ccccc2)c1 | -6.4% [at 9.22 µM] | 
43 | c1ccc(-c2cc3c(NCC4COc5ccccc5O4)ncnc3s2)cc1 (stereo not given) |  | 18.4 µM (active)
44 | O=C(OCCOc1ccccc1F)c1cc(S(=O)(=O)N2CCOCC2)ccc1F | -0.079% | 
45 | CCCSC(=S)NC1CCS(=O)(=O)C1 (stereo not given) |  | 16.4 µM (active)
46 | O=C(COC(=O)c1cccnc1Cl)Nc1ccc(S(=O)(=O)N2CCOCC2)cc1 | -6.59% | 
47 | Cc1nn(C)cc1/C=N/NC(=O)c1sc2ccccc2c1Cl | -4.27% | 
48 | FC(F)(F)c1nnc2c3ccccc3c(Cl)nn12 |  | 2.59 µM (active)
49 | C=CCn1c(=O)n(C)c2c(=O)n(C)c(=O)n(C)c21 | -9.28% | 
50 | C/C(=N/OC(=O)c1c(-c2c(F)cccc2Cl)noc1C)c1cnccn1 | 2.38% | 
